Screening results from PubChem BioAssay.
Most compounds without a hit are left out; they make up all but 19% or so of the library.
HT1080NT lethal – kills 2HG-producing HT-1080-NT fibrosarcoma cells; Potency, µM (doses to about 46.1 µM), without a hit: at the top dose activity, negative = less viability, usual class: cytotoxic; HT-1080-NT fibrosarcoma viability, CellTiter-Glo ATP luminescence, 48 h; 360,000 compounds, 1.6% hits;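 also: NT is the 2HG producing partner of a matched IDH1 knockdown line; potency is read from the fitted curve at half-maximal effect; 0% = DMSO-treated cells and -100% = media-only wells without cells; nearly all actives have a fitted effect of over 55% in size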
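Luminescent CellTiter-Glo readout after 48 hours of compound exposure at 37 degrees C defined viability of HT-1080-NT cells. Activity was normalized to DMSO wells and cell-free media wells; concentration-response curves were fitted and assigned curve classes.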
DT40 TDP1 no CPT – qHTS for Inhibitors of human tyrosyl-DNA phosphodiesterase 1 (TDP1): qHTS in cells in absence of CPT; Potency, µM (series often up to 46.2 µM), inactives show at the top dose activity change, negative = growth inhibition, actives largely listed as inhibitors; 420,000 compounds, 15% hits; DT40 Tdp1-/- hTDP1 cells, no CPT, ATP luminescence, 48 h; AID 686978, 2013; also: potency is read from the fitted curve at half-maximal effect; nearly all actives have a fitted effect of over 55% in size
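DT40 Tdp1-/-;hTDP1 cells, no CPT (DMSO vehicle only), 400 cells/well; compounds pin-transferred; ≥48 hr, 37 °C; CellTiter-Glo 30 min RT dark, luminescence read.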
IL-1B inflam inh – inflammasome signaling inhibition, IL-1 beta readout; activity change, % at 57.5 µM; THP-1 LPS/ATP IL-1B secretion, AlphaLISA, 16 h; hits give low values; AID 743279; 360,000 compounds, 4.7% hits; in the data active = activity change below about -50%; inconclusive = mostly about -30% to -49%
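THP-1 cells pretreated 1 hr with compounds (up to 57.5 uM final), then stimulated with LPS (250 ng/mL final) plus ATP (1.25 mM final); secreted IL-1B measured by AlphaLISA after 16 hr, decreased signal indicating inhibition.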
DT40 TDP1 CPT – DT40-hTDP1 cell growth loss with CPT; Potency, µM (series often up to 46.2 µM), for inactives: at the top dose activity change, negative = growth inhibition, usual class: inhibitors; chicken DT40 Tdp1-/-;hTDP1 cells + 20 nM CPT, ATP luminescence, 48 h; AID 686979; 420,000 compounds, 12% hits; also: potency is read from the fitted curve at half-maximal effect; nearly all actives have a fitted effect of over 55% in size
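Cell growth measured by CellTiter-Glo luminescence after a minimum 48 h, 37 C compound exposure with 20 nM CPT in Tdp1-knockout DT40 cells stably expressing hTDP1, seeded 400/well; qHTS titration format.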
HT1080 IDH1KD tx – kills HT-1080 cells with IDH1 knockdown; HT-1080 IDH1 knockdown viability, ATP luminescence, 48 h; Potency, µM (titrated, usually from 46.1 µM), for the others: at the highest dose activity, negative = toxicity, actives largely listed as cytotoxic; 360,000 compounds, 2% hits; AID 686971;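 also: potency is read from the fitted curve at half-maximal effect; 0% = DMSO wells and -100% = cell-free medium wells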
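After a 2 h attachment period, IDH1KD HT-1080 cells took pin-transferred compound for 48 h at 37 °C; ATP-based luminescence after 10 min room-temperature reagent incubation reported viability.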
The depositor's hits bear a star; u = inconclusive; x = no result given; [ ] = another dose, or the depositor's remark. Unless noted, calls follow the shape of the dose curve; as a rule, active = well fitted curve in the direction sought with a large enough effect; inconclusive = small, poorly fitted or top-dose-only effect, or another doubt; inactive = no such curve, though single readings can be large; an effect the other way counts as inactive or inconclusive. Unless noted, % is scaled to controls: 0 for no effect and ±100 for the full control effect.

SMILES	HT1080NT lethal	DT40 TDP1 no CPT	IL-1B inflam inh	DT40 TDP1 CPT	HT1080 IDH1KD tx
COCCNS(=O)(=O)c1ccc(SC)cc1	5.9%	-6.0%	3.0	-0.2%	2.3%
Clc1cccc(Cc2c(-c3cccc(Cl)c3)nc3c4ccccc4ccn23)c1	3.3%	16.4µM*	31.9	u	2.2%
O=C1NC(c2ccccc2)=C(c2ccc3ccccc3n2)C(c2ccccc2)N1 (stereo not given)	-10.0%	25.9µM*	3.4	u	-14.1%
Cc1ccc(C(C[N+](=O)[O-])c2c(C)[nH]n(-c3ccccc3)c2=O)cc1 (stereo not given)	-4.7%	5.8µM*	11.7	4.61µM*	-1.1%
CCOC(=O)c1cccc(NC(=S)NC(=O)c2cccnc2)c1	6.4%	1.6%	41.8	-0.2%	15.0%
O=C(NCCc1ccccc1)C(=O)NCCC1CCCCN1S(=O)(=O)c1cccs1 (stereo not given)	-7.9%	u	-17.8	u	-2.1%
Cc1c(Cl)cccc1NC(=S)NCC1COc2ccccc2O1 (stereo not given)	1.0%	-28.6%	-68.4*	-21.9%	-17.9%
CC(C)(C)c1ccc(C(O)c2ncc(-c3ccccc3)[nH]2)cc1 (stereo not given)	-27.8%	-17.7%	-24.1	u	u
Cc1nc(SCC(=O)N2CCCc3ccccc32)c2oc3ccccc3c2n1	-2.3%	u	-8.2	16.4µM*	7.7%
Cc1cccc(NC(=O)c2cc(=O)[nH]c3ccccc23)c1	-1.0%	-7.7%	5.3	9.2%	0.9%
O=C(NCCCN1CCCC1=O)c1c(O)nc2sccn2c1=O	-1.0%	-0.3%	-1.7	3.8%	4.0%
CCOc1ccc(C(=O)N[C@H](C(=O)Nc2ccc(S(=O)(=O)Nc3nccs3)cc2)C(C)C)cc1	8.8%	-13.7%	-7.3	10.8%	17.3%
NS(=O)(=O)c1ccc(NC(=O)c2ccc(CNS(=O)(=O)c3cc(C(F)(F)F)ccc3Cl)cc2)cc1	-0.8%	u	60.8	-10.3%	5.8%
CC(=O)c1ccc(OCc2nnn(CC(=O)O)c2-c2ccccc2)cc1	-1.4%	5.8%	-69.5*	5.4%	22.5%
CCC(=NCCc1c(C)[nH]c2ccccc12)C1=C(O)CC(c2ccccc2)CC1=O (stereo not given)	u	2.91µM*	u	4.11µM*	8.2µM*
O=C1Nc2ccccc2N=C(c2ccc3c(c2)OCO3)C1N(C(=O)c1ccc2ccccc2c1)C1CC1 (stereo not given)	u	20.6µM*	u	16.4µM*	u
O=c1[nH]c2ccc(NCc3ccc(-c4ccccc4)o3)cc2[nH]1	x	-11.7%	x	-6.7%	x
CC(=O)Nc1ccc(-c2csc(NC(C)c3ccccc3)n2)cc1 (stereo not given)	4.6%	-17.5%	21.4	-5.2%	6.1%
CCCCn1c(NC(=O)c2ccccc2)c(C#N)c2nc3ccccc3nc21	8.91µM*	18.4µM*	-22.7	25.9µM*	u
CSc1cccc(NC(=O)CN(Cc2ccc(Cl)cc2)S(C)(=O)=O)c1	u	u	-1.9	-27.4%	u
Cc1nc2cc(NS(=O)(=O)c3ccccc3F)ccc2s1	6.0%	-14.8%	1.5	-28.9%	3.5%
COc1ccc(NC(=O)c2cc(C3CCCCN3C(=O)c3cc(OC)c(C)c(OC)c3)on2)c(C)c1 (stereo not given)	-28.6%	u	u	u	-22.3%
COc1ccc(CN2CCN(C(=O)CCC(=O)Nc3nnc(C(F)(F)F)s3)CC2)cc1F	-22.8%	-15.0%	51.1	-27.2%	-11.5%
O=C(Cc1ccc(Cl)cc1)Nc1ccc(S(=O)(=O)Nc2cnc3ccccc3n2)cc1	1.2%	-8.8%	19.2	-0.5%	-11.8%
CSc1ccccc1OCc1cc(C(=O)NCc2cccc(C)n2)no1	-0.7%	-7.4%	-5.4	-1.1%	5.1%
SMILES	HT1080NT lethal	DT40 TDP1 no CPT	IL-1B inflam inh	DT40 TDP1 CPT	HT1080 IDH1KD tx
CCOc1ccc(N2C(=O)/C(=C\c3ccc(O)c(OC)c3)S(=O)(=O)C2c2cccc([N+](=O)[O-])c2)cc1 (stereo not given)	-0.6%	u	-2.2	18.4µM*	6.6%
Cc1nc2cc(F)ccc2n1C1CCN(C(=O)c2c(F)cccc2F)CC1	-19.3%	20.6µM*	23.8	11.6µM*	-1.0%
CC1=C(C(=O)OC2CCCC2)C(c2cccc(Cl)c2Cl)CC(=O)N1 (stereo not given)	x	23.1µM*	x	u	x
COCCn1c(=NC(=O)C2COc3ccccc3O2)sc2cc(S(N)(=O)=O)ccc21 (stereo not given)	-0.8%	u	-7.9	u	3.3%
O=C(CSc1ncnc2ccccc12)Nc1cccc(S(=O)(=O)N2CCCC2)c1	-10.1%	u	-28.9	u	-11.0%
COCCNC(=O)C1Cc2c(-c3cccc(NC(C)=O)c3)ccnc2O1 (stereo not given)	-0.6%	u	29.3	u	-1.6%
Cc1ccc(C)c(CN2C(=O)c3ccccc3S(=O)(=O)c3ccc(C(=O)N4CCN(c5ccccc5F)CC4)cc32)c1	x	-17.2%	x	-2.5%	x
Cc1ccc2c(c1)c1c3n2CCCNC3CCC1 (stereo not given)	u	u	-54.5*	u	u
CCCCCCCCN1C(=O)[C@H](CC(=O)N2CCSCC2)C[C@@]2(C(=O)OCC)CCCC=C12	u	20.6µM*	u	20.6µM*	u
CN1/C(=C\C(=O)c2cccnc2)C(C)(C)c2ccccc21	22.0%	u	13.7	-63.9%	20.8%
O=C(CCN1CCC2CCC(C2)C1)c1ccccc1 (stereo not given)	6.7%	2.59µM*	-3.5	2.59µM*	6.4%
Cc1nn(CCCC(=O)NCCCN2CCN(C)CC2)c(=O)c2c1sc1ccccc12	-8.4%	0.3%	-9.0	-12.1%	1.1%
COC(=O)[C@]1(Cc2ccccc2)N[C@H](c2ccc(-c3cc(C(C)=O)cs3)cc2)[C@@H]2C(=O)N(C)C(=O)[C@@H]21	1.8%	23.1µM*	3.4	16.4µM*	6.0%
O=S(=O)(c1ccccc1)c1nnn2c1nc(NCc1cccs1)c1sccc12	x	-18.4%	x	-29.9%	x
O=C1CCCCC1Nc1ccc2ccccc2c1 (stereo not given)	0.0%	-11.7%	-64.1*	-4.0%	-14.6%
COc1ccc(-c2oc3c(c2C(=O)OCCCO)C(OCCO)CCC3)cc1 (stereo not given)	-0.4%	4.7%	0.0	-1.3%	13.0%
